PubChem BioAssay AID1508600 (Functional Genomics Laboratory (NCATS/FGL), 2020)
In all, about 53,000 sequences went through this assay and about 3,700 (7%) were called active.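 Rule for the calls: active = gene knockdowns whose robust z-score for IL-1 alpha signal is at least 2 or at most -2, so actives lie on both sides; inactive = the rest.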 Shown is part of a subset that was picked to be rich in actives.

experiment: Components of the Cytosolic LPS Sensing Pathway: Gene Identification via Genome-wide siRNA Screen; conditions: RAW264.7 macrophages, IL-1a HTRF, actives lie on both sides, screened at 100 nM (by protocol), cells primed 5 h with Pam3CSK4 first;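 note: robust z of the log signal after scaling to non-targeting control siRNA wells of the plate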
Summary of the method: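 IL-1a HTRF of supernatants after 24 hour LipidA transfection of Pam3CSK4-primed (5 hours) RAW264.7 cells, 48h post-siRNA transfection (100 nM). Scores: percent of plate negative-control median, then log-based robust z-score.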

Row | Sequence | z-score
1 | GCCAACAAUAUAAUUCAAGTT against Abca5 | 1.64 (inactive)
2 | GGUGCAAGUGCAGUUUCAATT against Fxyd6 | 2.38 (active)
3 | GGAGGUAAAGAUCAUGUCATT against Ddr1 | -1.39 (inactive)
4 | GGUGUUUCAUAAGAAGGAATT against 1700010H22Rik | -1.01 (inactive)
5 | AAGGUCGUUUACAUGAACATT against Fbxw20 | 1.19 (inactive)
6 | GGGCUGUGAACACAAGUGUTT against Megf6 | 2.02 (active)
7 | GCGAUAUUAACUAUGGAGATT against Gpr149 | -0.601 (inactive)
8 | GGACAUCCAUCAGUACAGGTT against Hras | 0.812 (inactive)
9 | GGCUUCCACGUAAUUGUCCTT against Six3os1 | 0.649 (inactive)
10 | GGAGGACUCAGCACUCUUUTT against E130311K13Rik | -0.769 (inactive)
11 | GCUUCGAGAACUUUCUCCCTT against Nrtn | 0.818 (inactive)
12 | GGGAAGCAUGCAGAACAGCTT against Parg | -1.42 (inactive)
13 | GGUGGCCAUUCUUCUGUUCTT against Dynll1 | 2.19 (active)
14 | GCACUUUAAAAGAAUCACUTT against Slc2a12 | 2.11 (active)
15 | CCUUCUAGUUUGCCUCUGGTT against Olfr877 | 0.332 (inactive)
16 | GGCAACACGAUGCAGCAGUTT against Fam50a | -0.36 (inactive)
17 | GCCCUCGGACUGAAAACAATT against Chrm5 | -0.227 (inactive)
18 | GGCCUUCAAGUGCAUGAUGTT against Yaf2 | -1.65 (inactive)
19 | GCGCAAGCCGUAUUCGAAGTT against Hoxc12 | 2.95 (active)
20 | GGUGGAUUUUAAGUUUCCUTT against Aurkc | 3.43 (active)
21 | CCCACGGAGGCAAUAAAUATT against Crygn | -0.155 (inactive)
22 | GGGCCUCUUCCUUAAGCAUTT against Snx8 | -0.382 (inactive)

Row | Sequence | z-score
23 | GGCAGGUGUUAAGGCUUCATT against Tas2r117 | 0.873 (inactive)
24 | GGAUGUAUGCCAAAGAAUUTT against Fmo5 | -0.0456 (inactive)
25 | GCCCUCAUCAGAAGAAACUTT against Cox7b2 | 0.864 (inactive)
26 | GGCGAUUUACAACUUUGGATT against H2aw | 0.0941 (inactive)
27 | GCUGAAAACACACCUAGCATT against Gin1 | 1.19 (inactive)
28 | GGAUCACCUAACGUAAUGGTT against Phlda1 | -1.31 (inactive)
29 | GCAGAUCAAUGGAUUCACCTT against Olfr57 | -1.51 (inactive)
30 | GGGAUGCUUUUGGCCCAAATT against Rita1 | 0.901 (inactive)
31 | GGUAAAACAGAGGAGUCGGTT against Scaf1 | -0.444 (inactive)
32 | GGUGCUUGGGAAUUUUGAUTT against Gpsm2 | 2.31 (active)
33 | ACACCUGCCUGCAUCUACUTT against Tcp10a | 1.5 (inactive)
34 | CCAAGUUUUAGCACCUAAATT against Dcp1a | 0.769 (inactive)
35 | CCUACAAACCAGAAGAGGUTT against Akr1c19 | 0.285 (inactive)
36 | GGUCUUCUUUGAUGUGAGGTT against Ppic | -0.832 (inactive)
37 | CCUUAGGUACUCUAAGGAATT against D1Pas1 | -0.109 (inactive)
38 | CGGUACAAAUGAUUUCUGATT against Pcolce2 | 2.04 (active)
39 | CCUUCAGUGGUUUGAACCGTT against Dnd1 | 2.59 (active)
40 | GGCGACAGCGUAAAAGUACTT against Lyst | -0.347 (inactive)
41 | GGCCUUUGUAGUAUCCCAGTT against Nudt16 | -0.709 (inactive)
42 | CGUCUGUUUACCUCAUGAATT against Arid3a | -0.769 (inactive)
43 | GGAGGUGAAAGGCAAAACUTT against Poldip2 | -0.122 (inactive)
44 | GGUCAUCAAGCAGUGCUAUTT against Ncstn | 4.32 (active)

Row | Sequence | z-score
45 | GGGACAGAGCCGAAAGAGUTT against Mrpl33 | -1.39 (inactive)
46 | CCCACUUUGAGGAAAGCUATT against Itprip | -2.46 (active)
47 | GGUUCUUAACCUCAGCAGUTT against Omg | -0.541 (inactive)
48 | GGUUGGGCUGCCAAGUUUGTT against Fdx1 | 1.96 (inactive)
49 | CGAUGUACUCCAUGUUGGGTT against Bpifb6 | 3.47 (active)
50 | CCUUUGUAACUGGAAUUCUTT against Olfr197 | 1.74 (inactive)
51 | GGUAUGAUGAACAGUCCAGTT against Ep300 | -2.35 (active)
52 | GGUCAUGGAUGUGCACGAUTT against Krt14 | -2.21 (active)
53 | GGGUCAUUUCCUAUGCAGGTT against Olfr866 | -1.24 (inactive)
54 | GGAAAUCAGCUGUGAAAAATT against Fbxl20 | -0.628 (inactive)
55 | GCACAAAAUUCACUGUUAGTT against Olfr112 | 0.965 (inactive)
56 | GCCUCUUUAUAAUAUAAGGTT against Pcgf6 | -0.687 (inactive)
57 | CGUUGUCAUUCACAAGUGATT against Tmprss11e | 3.02 (active)
58 | GGAUAAGAAGCGAUUUGAATT against Rcn2 | -0.294 (inactive)
59 | GGAAACUUUAGCAUGAAUGTT against Hmgxb4 | -0.335 (inactive)
60 | GGAACUGCUCAUAAAAACATT against Evi2b | 0.0355 (inactive)
61 | CGGUCAUUAAAACUUACAGTT against Hells | 2.69 (active)
62 | GGGUUUUUUUUUCCUUGAATT against Smndc1 | -0.313 (inactive)
63 | GGUAAAGACAAGAUUAAAGTT against Cyp39a1 | -0.308 (inactive)
64 | GGAAUUAUAGGACUUGUUCTT against Serinc1 | 0.256 (inactive)
65 | CCCAAGAAUUGGAUUCCAGTT against Lta | -0.528 (inactive)
66 | CCAGCCGUAUUACAACUACTT against Bpnt1 | 2.12 (active)

Row | Sequence | z-score
67 | GGUACCGUCAGUUGUCCUATT against Rnf4 | -1.86 (inactive)
68 | GCUAAGCGGAAUGCACUCGTT against Cxcl5 | -2.23 (active)
69 | CGGUUAGACAGUGCACCAATT against Dnm1 | 0.4 (inactive)
70 | GCCCAUCAGAUGGCAAGAUTT against Pisd | 1.09 (inactive)
71 | GCGCUAGAAGGCCAGAUAUTT against Orm3 | -0.155 (inactive)
72 | GCGAACAUGUGUUUUACGUTT against H4c8 | 1.14 (inactive)
73 | GGCUGUGCAAGAUGUUCUATT against Gpr27 | 3.29 (active)
74 | CCUCUCAUGUAUCCUGUGATT against Olfr292 | -0.205 (inactive)
75 | GCACCUGGAGUACAUAAAATT against Sh2d1a | -0.854 (inactive)
76 | GGACUAGCAGUAAUAAAAGTT against Zdhhc9 | -2.37 (active)
77 | CCAUGUGCGACCUGAUAAUTT against Cmtm7 | 0.155 (inactive)
78 | GCUAAGAUUGUCAUGAUGUTT against Bambi | -1.02 (inactive)
79 | CGUGGAUGAGAACUAACCUTT against Rpl31 | 1.24 (inactive)
80 | GGAAAAGUCCAAGUUUGAATT against Hmgb2 | -0.104 (inactive)
81 | GGAUCCCAGUUCUGGGUAATT against Dok1 | -0.0628 (inactive)
82 | GGACUGAACCCAAAUGCCUTT against Chtf8 | -1.45 (inactive)
83 | CCUUGAAAAGUCUAAACGUTT against Tmod2 | 0.375 (inactive)
84 | GGGCAGAACUGCAUGAGAATT against Acp1 | -0.176 (inactive)
85 | GCGUAGGUCAUCCUUGUAATT against Samd4 | -2.22 (active)
86 | GCUCUGCAUGACCUUACCUTT against Ugt2b1 | 0.245 (inactive)
87 | GCGGAAGCGUGAAUCCAAATT against Tigd3 | 3.13 (active)
88 | GGUUUACUUCCCAUACCUGTT against Pold1 | 0.701 (inactive)

Row | Sequence | z-score
89 | GGAGAGAAGAUCAUUUCAATT against Ncam2 | 2.38 (active)
90 | CGGAUCUUGUCAAUAACCATT against Angptl1 | 0.295 (inactive)
91 | GGUAGAGACCGCAUAGAAATT against Aqp8 | 2 (inactive)
92 | CCAAUUCCUGGGUGCACACTT against Olfr309 | -0.691 (inactive)
93 | GGACCAGAGGAGAUUUCAATT against Ern2 | 1.56 (inactive)
94 | GGCUUUAGUUGUCUUUUAUTT against Cxcr1 | 0.609 (inactive)
95 | GGGUAGGAAACAAACACAGTT against Cox11 | -0.234 (inactive)
96 | GGUUUAAUGUUAUAUACGGTT against Olfr606 | 2.43 (active)
97 | GGUUCCUUAAUCACUUUGCTT against Ndufa9 | -0.139 (inactive)
98 | GGCUUUGAUUAUGUUCCCATT against Fcer2a | -0.188 (inactive)
99 | AUUGCAUUGUAUUCACUUGTT against Psg22 | 0.777 (inactive)
100 | GGGCAAUAAGAUGUACGUUTT against Eomes | 3.24 (active)
101 | GGAGUAUGUGGAAUGUCUATT against Creb3l1 | -0.903 (inactive)
102 | CCUCAACCGGCAGUUCUUGTT against Uba2 | -0.574 (inactive)
103 | GGAAAAAAACUUGCUGGAUTT against Ppp3ca | -0.681 (inactive)
104 | CGGUUUACAUUCCUGACUUTT against Plekho2 | 1.42 (inactive)
105 | GCCUGGAUACAAUUACCCUTT against Tc2n | -0.893 (inactive)
106 | CGGGAAUAAGAUCUUUCUGTT against Zbtb22 | 1.43 (inactive)
107 | GCAAAUAUUGGCCACUCUCTT against Prpf19 | -0.523 (inactive)
108 | CGGCUAAGGAAAAAUGUGATT against Nr1h4 | -1.26 (inactive)
